The record followed here is PubChem BioAssay (NCI).

Molecules are shown by their SMILES. “And” between values parts separate entries of the source, which are not always exact repeats. Identical values can stand only once. About 83,000 compounds went through this panel and 20% of them were active in at least one assay; those are over-represented in the sample as a whole.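 For each line, cells grew in 96-well plates with the test compound present at a single concentration for 48 hours.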 Values without a mark were called inactive. The source made the active and inactive calls. The calls were made as follows: active = growth percent below 10; inactive = the rest.

In the test the test system is MDA-MB-468 breast. Briefly: NCI-60 one-dose screen, 48 h (100 = growth as untreated, 0 = no growth, -100 = all killed). The following applies: 10 µM unless noted.
In the case of `CCOC(=O)CCC(=O)P(=O)(O)O`, the growth was 114%.
`O=C(N/N=C/c1cccc2ccccc12)C1CC1`: the growth is 120% and 106%.
Take `COc1ccc(/C=C/c2c(C(=O)/C=C/c3cccs3)c(C)nc3ccccc23)cc1`: the growth is 66.9%.
The result for `N#C/C(=C\c1ccc([N+](=O)[O-])s1)c1nc2cc(Cl)ccc2s1` reads 93.7%; that for `COc1cc(-c2nn(-c3cccc(NC(=O)Nc4ccc(Cl)c(Cl)c4)c3)cc2-c2ccncc2)ccc1Cl`, 2.14% (active); that for `CCn1c(SCC(=O)N/N=C(\C)c2ccc(Cl)cc2)nc2c1c(=O)n(C)c(=O)n2C`, 96.6%.
The result for `COc1cc(/C=C/C(=O)c2ccc(-n3cc(CN4CCN(c5cc6c(cc5F)c(=O)c(C(=O)O)cn6C5CC5)CC4)nn3)cc2)cc(OC)c1OC` reads 72.5%; that for `CCCCCCCCCCCCNCCCc1ccccc1`, 13%; that for `CNCc1ccccc1CN(CC(=O)Nc1ccc2c(c1)CC1(C2)C(=O)Nc2ncccc21)C(=O)C(C)(C)C` (stereo not given), 107%.
On to `O=Nc1ccc(NO)c2ccccc12`, for which the growth is 73.7%.
In the case of `CCN(CC)c1ccc(C(=C2C=CC(=[N+](CC)Cc3cccc(S(=O)(=O)O)c3)C=C2)c2ccc(N(CC)Cc3cccc(S(=O)(=O)O)c3)cc2)cc1`, the growth is 12.1%.
The result for `O=C(O)/C(=C\c1ccc(Cl)cc1)c1ccc(Cl)cc1` reads 78.9%; that for `N/C(=N\c1nc2ccccc2[nH]1)NC(=O)Cc1cccc2ccccc12`, 79.8%.
The value for `COc1ccc(Nc2ncc(Br)c(NCCCNC(=O)C3CCCC3)n2)cc1` was 54.5%.
As to `CC(C)(C)NCCC(O)c1cc(C(F)(F)F)nc2c(C(F)(F)F)cccc12` (stereo not given), the growth was 70.9%.
The value for `NC(=Nc1ccccc1)SCCCCSC(N)=Nc1ccccc1` was 82.6%; that for `Cc1cc(Br)nnc1Br` was 101%; that for `FC(F)(F)c1cc(N2CCCCC2)nc(NCCCNc2ccnc3cc(Cl)ccc23)n1` was 1.13% (active).
The result for `COc1ccc(Nc2ncnc3ccc(-c4cncc(NS(C)(=O)=O)c4)cc23)cc1Cl` reads -10.1% (active).
With `C=C[C@H]1C[C@@H]2C[C@@H]3[C@H]4C/C=C\C(=O)NCCCC5NC(=O)C(=C(O)/C=C/[C@@H]4CC(=O)[C@H]3[C@@H]2[C@H]1C)C5=O` (stereo not given in full), the growth was -29.9% (active).
The result for `C/C(=N/Nc1nc(N/N=C(/C)c2ccc([N+](=O)[O-])cc2)nc(N2CCOCC2)n1)c1ccc([N+](=O)[O-])cc1` reads 79.7%; that for `CCN(CC)CCOC(=O)C(c1ccccc1)(c1ccccc1)C(C)C`, 80%; that for `COc1cccc(Cn2cc3c(c2)-c2oncc2CC3)c1`, 1.66% (active).
The value for `CCCCCCCn1cc2c(N[C@H](C)c3ccccc3)ncnc2n1` was 119%; that for `Nc1c(C(=O)Nc2ccnc3ccccc23)sc2nc3c(cc12)CN(Cc1ccccc1)CC3` was 44%; that for `Cc1cccc(N2CCN(C(=S)c3ccc4c(c3)OCO4)CC2)c1` was -37.6% (active).
The value for `Cc1ccc(CSc2nc(-c3ccc(Cl)cc3)c(C#N)c(N3CCNCC3)n2)cc1` was 81.5%; that for `CCOC(=O)C1=C(C)n2nc(CC#N)c(C#N)c2NC1c1ccc(CC)cc1` (stereo not given) was 114%; that for `COc1cc(-c2nc(SCc3ccc(C)cc3)[nH]c(=O)c2C#N)ccc1OCc1ccccc1` was 87.3%.
In the case of `COc1ccccc1N1C(=O)/C(=C/C2=Cc3ccccc3OC2)SC1=S`, the growth was 95%.
The value for `C=C1C(=O)O[C@H]2[C@H]1CC/C(COC(=O)NCc1ccc(Cn3c(=O)sn(-c4ccccc4)c3=O)cc1)=C\CC[C@@]1(C)O[C@@H]21` was -33.8% (active).
The result for `COC1=C(OC)C(=O)C(OC)=C(OC)C1=O` reads 33.4%; that for `C=CC(=O)Nc1cc(Nc2nccc(-c3cn(C)c4ccccc34)n2)c(OC)cc1N(C)CCN(C)C`, -74.1% (active).
The value for `CC12CCC(C(=O)CC1=O)C2(C)C` (stereo not given) was 99.3%; that for `O=S(=O)(NCCCNc1cc(-c2cn(-c3ccccc3)nc2-c2cccc(O)c2)ccn1)c1ccc(Br)cc1` was -27.4% (active); that for `CC(O)COc1ccc(-c2ccccc2)cc1` (stereo not given) was 102%.
Consider `COc1ccc(N2CCN(c3nc(-c4cc(OC)c(OC)c(OC)c4)nc4ccccc34)CC2)cc1`, for which the growth is 76.2%.
The result for `Cn1cc(-c2csc(-c3c[nH]c4ccccc34)n2)c2cccnc21` reads -22% (active); that for `C#CCOc1ccc(C2=NN(CC3CC3)C3N=C(Cl)c4ncn(CC5CC5)c4N23)cc1OCC#C` (stereo not given), 66.2%; that for `COc1ccc2c(c1)/C(=C/c1sc(=S)n(Cc3ccco3)c1O)C=N2`, 3.03% (active).
